Bioassay records deposited in PubChem by several laboratories.
IDE cell activ: human IDE activators in live cells, primary screen, fluorescence polarization, HEK cells, FAbeta-B substrate. Insulin-degrading enzyme (Homo sapiens), P14735. FAbeta-B cleavage; 0% vehicle, 100% cell-free pure enzyme wells. activation, % at 5.96 µM. actives 0.073% (n = 340,000). AID 493087, 2011;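 active = activation above the mean of all tested compounds plus 3 SD, set per screening campaign, cut at about 17% in these data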
Target sequence (P14735 whole entry, looked up): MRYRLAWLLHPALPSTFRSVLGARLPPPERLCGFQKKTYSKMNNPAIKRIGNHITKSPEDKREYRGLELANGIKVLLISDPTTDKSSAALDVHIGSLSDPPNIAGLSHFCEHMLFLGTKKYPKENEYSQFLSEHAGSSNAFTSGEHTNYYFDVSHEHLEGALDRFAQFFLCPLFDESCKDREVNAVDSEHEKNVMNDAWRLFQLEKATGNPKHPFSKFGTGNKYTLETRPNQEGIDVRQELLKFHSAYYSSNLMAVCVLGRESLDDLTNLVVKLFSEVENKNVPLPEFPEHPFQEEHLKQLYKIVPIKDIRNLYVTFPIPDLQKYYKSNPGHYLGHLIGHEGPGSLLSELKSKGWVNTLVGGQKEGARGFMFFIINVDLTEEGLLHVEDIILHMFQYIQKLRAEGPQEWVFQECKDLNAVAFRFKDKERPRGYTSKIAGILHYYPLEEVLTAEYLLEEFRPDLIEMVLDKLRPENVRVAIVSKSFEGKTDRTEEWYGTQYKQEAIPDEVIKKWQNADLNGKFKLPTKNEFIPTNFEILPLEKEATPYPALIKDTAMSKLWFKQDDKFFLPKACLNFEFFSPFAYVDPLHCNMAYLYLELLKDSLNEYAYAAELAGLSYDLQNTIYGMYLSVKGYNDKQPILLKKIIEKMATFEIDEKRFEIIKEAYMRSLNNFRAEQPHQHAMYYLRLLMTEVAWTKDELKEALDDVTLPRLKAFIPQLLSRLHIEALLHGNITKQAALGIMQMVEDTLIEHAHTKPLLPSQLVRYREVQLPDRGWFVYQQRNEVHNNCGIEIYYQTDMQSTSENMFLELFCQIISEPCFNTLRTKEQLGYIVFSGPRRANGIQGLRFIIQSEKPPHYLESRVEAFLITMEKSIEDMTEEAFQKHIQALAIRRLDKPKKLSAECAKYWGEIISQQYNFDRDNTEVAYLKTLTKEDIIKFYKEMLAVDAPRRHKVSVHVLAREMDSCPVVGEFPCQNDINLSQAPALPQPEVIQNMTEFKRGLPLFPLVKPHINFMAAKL
IDE inh: human IDE inhibitors in live cells, primary screen, fluorescence polarization, HEK cells, FAbetaB substrate | Insulin-degrading enzyme (Homo sapiens), P14735 | FAbetaB cleavage | inhibition, % at 5.59 µM | actives 0.41% (n = 320,000) | AID 434962, 2010;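 active = percent inhibition above the average of all tested compounds plus 3 SD, set per screening campaign, cut at about 16% in these data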;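 note: IDE supplied by intact live HEK cells; FP after avidin binding of uncleaved biotin substrate so inhibition keeps polarization high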
HNF4A DNA FP: change in binding of human HNF4A to DNA, primary screen, biochemical, fluorescence polarization, FITC-DNA. Hepatocyte nuclear factor 4-alpha (Homo sapiens), P41235. actives 0.3% (n = 360,000). activity change, % at 10 µM. 1 h. AID 1224865, 2016; in the data active = activity change above about 30%, passing the limit was not always enough
CRFR2-BP ag: agonists of CRF-BP/CRF-R2 complex, primary screen, cell-based, HEK293, calcium dye fluorescence, uHTS. activation, % at 13.2 µM. actives 0.46% (n = 350,000). calcium dye fluorescence (FLIPR); percent of saturating CRF peptide response. CRF-binding protein / CRF receptor 2 complex (human);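 active = activation of at least 50%, plus an integration ratio under a set limit after plate pattern correction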
TPT1 inhibitor: Candida albicans TPT1 enzyme inhibitors, primary screen, biochemical, fluorescence polarization | tRNA 2'-phosphotransferase TPT1 (Candida albicans SC5314) | recombinant caTPT1, FP RNA substrate dephosphorylation | inhibition, % at 5 µM | actives 0.81% (n = 300,000);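 active = inhibition above the mean of all tested compounds plus 3 SD, set per screening campaign, cut at about 24% in these data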
caTPT1 confirm: Candida albicans TPT1 inhibitors, confirmation, biochemical, fluorescence polarization, triplicate. recombinant caTPT1, RNase T1 coupled. inhibition, % at 5 µM. actives 74% (n = 2,400). shares compounds with TPT1 inhibitor;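 active = inhibition above the primary screen limit, the mean inhibition of all tested compounds plus 3 SD, cut at about 25% in these data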
RNase T1 inh: RNase T1 inhibitors, counter-screen for TPT1 inhibitor project, biochemical, fluorescence polarization; shares compounds with TPT1 inhibitor; RNase T1 cleavage, 1536-well; inhibition, % at 5 µM; actives 83% (n = 2,400);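 active = inhibition above the solvent-only control well mean plus 3 SD, limit set per screening run, cut at about 23% in these data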;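 note: inhibitors block cleavage so intact labeled substrate keeps polarization high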
IDE cell inh cf: human IDE inhibitors in live cells, confirmation, fluorescence polarization, HEK cells, FAbetaB substrate; actives 51% (n = 1,200); FAbetaB cleavage; shares compounds with IDE inh; inhibition, % at 5.59 µM; AID 435028, 2010;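 active = mean inhibition across triplicate wells above the cutoff set by the earlier primary insulin-degrading enzyme screen, cut at about 16% in these data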
HEK cytotox: cytotoxicity in HEK cells, cytotoxicity control for IDE inhibitor project, cell-based, luminescence; shares compounds with IDE inh; HEK293 cytotoxicity, ATP luminescence; inhibition, % at 5.59 µM; actives 28% (n = 1,200); in the data active = inhibition above about 22%
HNF4A confirm: change in HNF4A binding to DNA, retest, confirmation, biochemical, fluorescence polarization, FITC-DNA | shares compounds with HNF4A DNA FP | AID 1224897, 2016 | actives 99% (n = 210) | 1 h | activity change, % at 12.5 µM; call rule not given here
Hits are given with their value; n = inactive; x = not tested or not shown. An excerpt weighted towards active compounds, which were near 1.4% of everything screened.

SMILES	IDE cell activ	IDE inh	HNF4A DNA FP	CRFR2-BP ag	TPT1 inhibitor	caTPT1 confirm	RNase T1 inh	IDE cell inh cf	HEK cytotox	others
COc1ccc(-n2c(O)c(/C=C/C=Nc3ccccc3)c(=O)[nH]c2=O)cc1	n	159	n	105	178	196	177	51	n
O=c1[nH]c(=O)n(C2CCCCC2)c(O)c1/C=C/C=Nc1ccccc1	n	21	n	112	89	81	76	42	n
O=C1NC(=O)N(c2cccc(Cl)c2)C(=O)/C1=C\c1ccc(Sc2nc3ccccc3[nH]2)o1	n	26	n	n	n	x	x	n	n
O=c1[nH]c(=O)n(-c2ccccc2)c(O)c1/C=C/C=Nc1ccccc1	n	34	n	n	157	166	160	35	n
CC(C)COC(=O)c1ccccc1C(=O)OCC(C)C	n	n	n	n	n	x	x	x	x
O=C(N/N=C/c1c(O)n(-c2cccc3ccccc23)c(=O)[nH]c1=O)c1ccncc1	n	n	39	n	45	51	66	x	x	HNF4A confirm=49
O=C1NC(=O)C(=Cc2ccc(Cl)cc2)C(=O)N1	x	x	n	x	x	x	x	x	x
CN1C(=O)C(=Cc2ccc(SC3CCCCC3)o2)C(=O)N(C)C1=O	n	n	n	n	n	x	x	x	x
COC(=O)C1=C(c2ccc(OCc3ccccc3)cc2)C[C@@H]2CC[C@H]1N2C(=O)NCCc1ccc(F)cc1	x	x	n	n	x	x	x	x	x
C[CH2][Hg][S]c1ccccc1C(=O)O	n	53	n	n	n	x	x	21	122
Cn1c(O)c(C=NCCN2CCOCC2)c(=O)n(C)c1=S	n	n	n	n	n	x	x	x	x
O=c1[nH]c(=O)n(Cc2ccccc2)c(O)c1C=NCCCO	n	n	35	n	48	62	76	x	x	HNF4A confirm=61
O=C(O)c1ccc(-n2c(O)c(/C=C3\C=Nc4ccccc43)c(=O)[nH]c2=O)cc1	n	n	n	n	n	x	x	x	x
CN1C2CNC(=O)CC1C1CCC2C1 (stereo not drawn)	x	x	n	n	x	x	x	x	x
CC(C)NC1C2CCC(CC2)C1(O)c1ccc(Cl)c(Cl)c1 (stereo not drawn)	x	x	n	n	x	x	x	x	x
O=c1[nH]c(=S)n(-c2ccccc2)c(O)c1/C=N/N1CCCCC1c1cccnc1 (stereo not drawn)	n	n	36	n	30	n	31	x	x	HNF4A confirm=61
COC(/C(C)=C/C=C/C(C)=C/c1coc(C)n1)C(C)C1CC(O)C2(C)OC2C=CC(C)C2CC(CC(=O)O2)CC2OC2C(=O)O1 (stereo not drawn)	n	x	n	n	x	x	x	x	x
CCN1/C(=C\C=C\C2=[N+](CC)c3ccccc3C2(C)C)C(C)(C)c2ccccc21	n	82	n	260	n	x	x	173	120
NC(Cc1ccc(F)cc1)c1csc(Nc2ccccn2)n1 (stereo not drawn)	x	x	n	x	x	x	x	x	x
CC(CC(C)(C)N1CC1)=NO	n	x	n	n	x	x	x	x	x
Cc1cccc(CC(c2cccc(C)c2)N(C)C)c1 (stereo not drawn)	n	x	n	n	x	x	x	x	x
Cc1ccc(-n2c(O)c(/C=C/C=Nc3ccccc3)c(=O)[nH]c2=O)cc1	n	21	71	53	134	51	48	30	n
